Here are results for 21 compounds from PubChem BioAssay (NCATS).

Inconclusive results are not listed. Unmarked numbers belong to inactive results. Calls of active or inactive are those of the source. Calls come from the whole dose curve; as a rule, active = well fitted curve in the direction sought with a large enough effect; inconclusive = small, poorly fitted or top-dose-only effect, or another doubt; inactive = no such curve, though single readings can be large; an effect the other way counts as inactive or inconclusive. Numbered stars: 1 amine (or outer) side, 2 acyl side, 3 side chain; on linkers, the order of the positions; unused ones are H or OH. Bridge positions count the residues as written; N and C are the ends. Square brackets hold non-standard residues; d marks the D form. Peptide text beside a SMILES is read from it. ξ: configuration not given here. X1 = CCCCCCCCCC(=O)[C@H](C(=O)[*:2])[C@@H]1CNC(=O)[C@@H](N[*:1])CS1; Phe(3R-OH) = O=C([C@@H](N[*:1])[C@H](O[*:3])c1ccccc1)[*:2]; NMeTrp(4-OMe) = CN[C@@H](Cc1c[nH]c2cccc(OC)c12)C(=O)O; ξThr(3R)(O-yl) = C[C@@H](O[*:3])C(N[*:1])C(=O)[*:2]; NMeThr(3ξ) = CN[C@H](C(=O)O)C(C)O; NMeL = CN[C@@H](CC(C)C)C(=O)O; NMeV = CN[C@H](C(=O)O)C(C)C; ξIle = CC[C@H](C)C(N)C(=O)O; ξV = CC(C)C(N)C(=O)O

Assay [1] is described as follows: SW1088 Cancer Cell Toxicity qHTS against the NCATS CANVASS Library (AID 1347350). Note: nearly all actives have a fitted effect of over 75% in size. Put shortly: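 Cells were seeded at 1000 per well, allowed 4 h at 37 degrees C/5% CO2, then pin-treated with an 11-point compound series. After 72 h, viability was read as CellTiter-Glo luminescence following 15min at room temperature.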
The nature of assay [2]: DH5-alpha competent E. coli microbial cell viability qHTS against the NCATS CANVASS Library (AID 1347377). The note with it: outcome: dose series up to 46.1 µM unless noted. Put shortly:
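Bacteria were dispensed at 0.2 OD, then compounds were pin-transferred. Plates were incubated overnight at 37C, after which BacTiter-Glo was added and luminescence measured 20 min later.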

A short description of assay [3]: qHTS assay for small molecule disruptors of mitochondrial membrane potential screened against the NCATS CANVASS Library (AID 1347389). Note: series mostly up to about 46 µM; nearly all actives have a fitted effect of over 60% in size. Put shortly: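 Mitochondrial depolarization in HepG2 cells is scored as a falling aggregate-to-monomer fluorescence ratio after 1 hr compound exposure and 30 min staining with Mito-MPS dye at 37C, each compound tested as an 11-point titration.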

The nature of assay [4]: Vero-766 cells viability qHTS against the NCATS CANVASS Library: Counterscreen for Zika virus inhibition assay (AID 1347394). Note: series mostly up to about 46 µM; nearly all actives have a fitted effect of over 60% in size. Put shortly:
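This cytotoxicity counterscreen uses African green monkey Vero 766 cells in the absence of Zika virus. Compounds are incubated with cells for 72 h, and ATP-based luminescence reports viability.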
On the technique in general: qHTS replaces the single test concentration by a dilution series.

Assay [5] can be described thus: Secretion counterscreen for inhibitors of the SERCaMP assay screened against the NCATS CANVASS Library (AID 1347390).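 Note: light from luciferase secreted into medium read as a measure of general secretion.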 Note: potency is the fitted concentration of half-maximal effect. Put shortly: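 Counterscreen identifying compounds that disrupt secretion, using SH-SY5Y cells with a constitutively secreted Gaussia luciferase reporter. A 20 h compound exposure (top 77 uM) precedes luminescent detection with coelenterazine.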
On the technique in general: A counterscreen serves to expose hits that act by an unwanted route or on another target.

Assay [6] in a line: HEK-293 Cancer Cell Toxicity qHTS against the NCATS CANVASS Library (AID 1347355). Note: series mostly up to about 46 µM; nearly all actives have a fitted effect of over 65% in size. Put shortly: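 First, 1000 cells go into each well and rest for 4 hours. Next, an 11-point dilution range is pinned in. Plates then incubate 72 hours before CellTiter-Glo addition and luminescence reading.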
Assay [7] is described as follows: HEK293 18hr Apoptosis Induction qHTS against the NCATS CANVASS Library (AID 1347357). Put shortly: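 Luminescent caspase-3/7 signal is measured in HEK293 cells exposed for 18 hours to an 11-point concentration series; doxorubicin serves as the plate control.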
Assay [8] is described as follows: qHTS for activators of dead-cell proteases activity screened against the NCATS CANVASS Library (AID 1347392).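 Note: luminescence from protease leaking out of membrane-damaged cells cleaving impermeant substrate; rising signal means more cytotoxicity.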 Put shortly:
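Cytotoxicity in HepG2 cells was assessed by released protease cleaving AAF-aminoluciferin, with luminescence as signal. Exposure lasted 5 h at 37C across an 11-point series.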

Assay [9] is described as follows: qHTS for inhibitors of ER calcium dysfunction: SERCaMP assay screened against the NCATS CANVASS Library (AID 1347393).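 Note: series mostly up to about 77 µM; lower secreted reporter signal means inhibitor of ER calcium depletion; nearly all actives have a fitted effect of over 40% in size.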 Put shortly: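 qHTS in SH-SY5Y reporter cells: 16 h compound pretreatment, 4 h thapsigargin, then secreted Gaussia luciferase measured by luminescence.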
Assay [10] is described as follows: ZIKV-mCherry secondary qHTS for Zika virus inhibitors (AID 1347158). Note: top concentration of the series differs between compounds. Put shortly:
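Compounds were tested in Vero monkey kidney cells infected with recombinant mCherry-expressing Zika virus at MOI 1 for 48-72 h at 37 °C. Fixed cells were nuclear-stained and imaged, and infection rate was taken as the fraction of mCherry-positive cells.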

Assay [11] deals with Zika virus NS2B-NS3 protease (linked). The assay can be described thus: 384 well plate NINDS AMC confirmatory qHTS for Zika virus inhibitors (AID 1347163).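 Note: linked protease at 5 30 or 60 nM final depending on run; fluorescence of AMC released from Ac-VKTGKR-AMC peptide cleaved by the protease; top concentration of the series differs between compounds; nearly all actives have a fitted effect of over 50% in size.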 Put shortly: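 Fluorescence at 355/460 nm was read after 25 minutes of cleavage of 30 microM Ac-VKTGKR-AMC at room temperature, in the dark. Before substrate addition, compounds (up to 1 mM final) sat ~15 minutes with 5, 30 or 60 nM linked protease. Signals were normalized to no-enzyme and no-inhibitor wells.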

The subject of assay [12] is Zika virus NS2B-NS3 protease (linked construct). The assay can be described thus: 384 well plate NINDS Rhodamine confirmatory qHTS for Zika virus inhibitors (AID 1347164). Note: nearly all actives have a fitted effect of over 65% in size. Note: potency is the fitted concentration of half-maximal effect. Put shortly:
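Compounds are incubated about 15 minutes with linked protease (5, 30 or 60 nM final). Rhodamine 110-tagged Ac-LKRR substrate (10 microM final) is added and fluorescence measured after 25 minutes.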

Assay [13] is described as follows: qHTS for Activators of p53 Stress Response Pathway screened against the NCATS CANVASS Library (AID 1347388). Put shortly:
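p53RE-bla HCT-116 cells (4000/well) were plated 5 h at 37C, exposed to compounds for 16 h at 37C over an 11-point concentration series, then loaded with CCF4 for 2 h at room temperature; 460/530 nm emission ratio read.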

Turning to `CC1(C)CCC[C@]2(C)[C@@H]1CC[C@@]13C[C@@H](CC[C@H]12)C(C)(O)C3` (stereo partly drawn), the Potency entry in assay [1], in assay [3] and in assay [4] was “inactive” throughout. The call in assay [2] was inactive.
Consider `COc1ccc(CCCc2cc(O)c(OC)c(O)c2)c(O)c1O`, for which the Potency entry in [1], in [5] and in assay [4] was “inactive” each time.
On to `O=C1c2c(O)cc(O)cc2O[C@@H](c2ccc(O)cc2)[C@@H]1c1c(O)cc(O)c2c(=O)cc(-c3ccc(O)c(O)c3)oc12`, for which the Potency entry in [1], in assay [6], in [7], in [5] and in [8] was “inactive” each time.
Consider `C[C@@]12CCC[C@@](C)(C(=O)O)[C@H]1C[C@@H](O)[C@]13C[C@H]4C[C@H](O[C@@]4(C)C1)[C@@H]23`, for which the compound was classed as inactive in assay [2]. Further, the Potency entry in assay [4] is “inactive”.
`CN1C(=O)C2C(N=CN2C)N(C)C1=O` (stereo not drawn): the Potency result in assay [1], in [6], in assay [3], in assay [8], in assay [9] and in assay [4] was “inactive” each time. Moreover, in [2], the result was inactive.
In the case of `C[C@@H]1C(=O)[C@]23CC[C@H]1C[C@]21O[C@H]2C(C)(C)C=CC(=O)[C@@]23COC1=O`, the Potency result in assay [1], in assay [6], in [7], in [3], in assay [8] and in [4] was “inactive” in each case.
`Cc1ccc(-c2nnc(Nc3ccc(S(N)(=O)=O)cc3)c3ccccc23)cc1S(=O)(=O)N1CCOCC1`: the Potency result in assay [10] is “inactive”.
As for `Cc1ccc(-c2nnc(Nc3ccc(Br)cc3)c3ccccc23)cc1S(=O)(=O)NCc1nc2ccccc2[nH]1`, the Potency result in assay [10], in assay [11] and in [12] was “inactive” in each case.
As to `Cc1ccc(Nc2nnc(-c3ccc(C)c(S(=O)(=O)NCc4nc5ccccc5[nH]4)c3)c3ccccc23)cc1`, the Potency entry in [10] and in assay [11] was “inactive” each time.
As for `O=C(O)COc1ccc(-c2nccc3c2C(=O)N(Cc2cccc(C(F)(F)F)c2)CC(COc2ccccc2)O3)cc1` (stereo not drawn), in [10], the Potency result was “inactive”. Also, in assay [12], the Potency is 39.8 µM (active).
`Oc1ccc(/C=C2/c3cc(O)cc(O)c3C(c3ccc(O)cc3)[C@H]2c2cc(O)cc(O)c2)cc1` (stereo partly drawn): the Potency entry in [1], in [6], in [7], in assay [3] and in assay [8] was “inactive” each time. In assay [2], the compound was classed as inactive.
`CCCCCCCCCC(=O)[C@@H]1C(=O)N[C@@H](CC(C)C)C(=O)N[C@H](C)C(=O)N2CCC[C@H]2C(=O)N[C@@H](C(C)C)C(=O)N[C@H]2CS[C@H]1CNC2=O` (cyclo(L[dA]PV[X1])): the Potency result in assay [7], in assay [13], in assay [3], in [5], in assay [8] and in [4] was “inactive” throughout.
With `O=C(O)[C@@]12CO[C@@]3(O)C4CCN(CC[C@H]31)[C@H]4c1c2[nH]c2ccccc12`, the Potency entry in [7], in assay [5] and in assay [4] was “inactive” throughout.
Regarding `C=C[C@]1(C)CC[C@@H]([C@H](C)C(=O)OCC)O1`, the Potency result in [1], in assay [7], in assay [8] and in [4] was “inactive” each time.
With `CC[C@H](C)C(NC(=O)[C@@H](NC)C(C)C)C(=O)NC1C(=O)N(C)[C@@H](C(C)O)C(=O)N[C@@H](C(C)C)C(=O)N(C)[C@@H](CC(C)C)C(=O)NC(C(C)C)C(=O)N(C)[C@@H](C(C)C)C(=O)N(C)[C@@H](Cc2c[nH]c3cccc(OC)c23)C(=O)N[C@@H](C(C)C)C(=O)N[C@@H]([C@H](O)c2ccccc2)C(=O)N[C@@H](C(C)C)C(=O)O[C@@H]1C` (stereo partly drawn) (H-[NMeV][ξIle][ξThr(3R)(O-yl)][NMeThr(3ξ)]V[NMeL][ξV][NMeV][NMeTrp(4-OMe)]V[Phe(3R-OH)]V; ester 3-C), the Potency result in [1], in assay [6], in assay [7], in assay [13], in assay [3] and in assay [5] was “inactive” each time. In assay [4], the Potency entry is “inactive”. The call in [2] was inactive.
`COc1cc(/C=C2/C(=O)N(c3ccc(O)cc3C(=O)O)[C@H](c3ccc(O)c(OC)c3)C2C(=O)Nc2ccc(O)cc2C(=O)O)ccc1O` (stereo partly drawn): the Potency entry in [1], in assay [6], in [13], in assay [3], in assay [8] and in assay [9] was “inactive” throughout.
Consider `C/C=C/C=C/C1(O)C2C=C3C(=O)CC45C(=O)C(O)=C(C)C(=O)C4C1C1(C(=O)C(O)=C(C)C(=O)C351)C2C` (stereo not drawn), for which the Potency entry in [1], in assay [6], in [7], in [13], in assay [3] and in [9] was “inactive” in each case. Also, in assay [4], the Potency entry is “inactive”.
For `C=C1C[C@@]23C=CC(=O)[C@@](C)(CCC(=O)Nc4c(O)ccc(C(=O)O)c4O)C2C[C@@H]1CC3` (stereo partly drawn), the Potency entry in assay [6], in assay [7], in [13], in assay [5], in [9] and in assay [4] was “inactive” throughout.
With `C/C(=C\[C@H](C)C(=O)CCCC1CC(=O)NC(=O)C1)[C@@H]1OC(=O)/C=C/CC/C=C/C[C@@H](O)[C@@H]1C`, the Potency entry in assay [7], in [13], in [3] and in assay [9] was “inactive” throughout. The Potency in assay [5] is 3.84 µM (active).
Consider `CC(C)CN1CC(CNC(=O)c2ccc(Oc3ccccc3)cc2)Oc2ccnc(-c3ccc(OCC(=O)O)cc3)c2C1=O` (stereo not drawn), for which the Potency entry in assay [10] is “inactive”. Also, the Potency in assay [12] is 28.2 µM (active).
Take `C=C1[C@H]2CC[C@@]3(C=CC(=O)[C@@](C)(CCC(=O)Nc4c(O)ccc(C(=O)O)c4O)C3C2)[C@H]1O` (stereo partly drawn): the Potency entry in assay [1], in assay [7], in assay [3], in assay [5] and in [8] was “inactive” each time.
